In the library only some 2.5% were active in any assay of this set; here they are far more common.
TROY signal inh – blocks TROY-dependent signaling in reporter cells | inhibition, % at 10 µM | 360,000 tested, 0.98% active | Q293 LMP1-TROYcd NF-kB luciferase reporter, 4 h | AID 1347056;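 active = compounds whose plate-normalised and pattern-corrected inhibition of the luciferase reporter signal at the single screening dose is 50% or more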
EBV LMP1 NFkB – Epstein-Barr LMP1 NF-kappaB reporter inhibition. 350,000 tested, 0.69% active. inhibition, % at 12.5 µM. LMP1-induced NF-kappaB luciferase reporter cells, luminescence; in the data active = inhibition above about 41%; inconclusive = no clear call, values can overlap the other calls;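 note: 0% = neutral control wells and 100% = reference inhibitor control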
EWS-Fli inh – EWS/Fli transcriptional activity inhibition | A673 NR0B1-luciferase reporter, viability-normalised | inhibition, % at 12.6 µM | 350,000 tested, 0.67% active;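 active = mean inhibition of at least 50% after viability correction, with every replicate also passing that limit; inconclusive = mean reaches 50% but only one of two replicates passes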;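 note: firefly luciferase signal divided by Alamar Blue viability fluorescence both relative to DMSO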
LGR2 antag – Drosophila LGR2 receptor signaling inhibition. HEK293 LGR2, CRE-luciferase, bursicon-stimulated, 4 h. inhibition, % at 9.99 µM. 380,000 tested, 0.35% active. AID 720647;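 active = drop in luminescence signal, shown as inhibition above about 50% in the replicate tests, limit read from the data, passing the limit was not always enough; inconclusive = probably only some replicates passing the limit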;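 note: agonist challenge used bursicon conditioned medium at about half maximal strength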
TWEAK Fn14 block – TWEAK-Fn14 signaling inhibition | TWEAK-stimulated Fn14 reporter cells, luciferase luminescence, 8 h | inhibition, % at 10 µM | 360,000 tested, 2% active; in the data active = inhibition above about 50%
* hit, by the source's call; ? = inconclusive; . = no result given.

SMILES | TROY signal inh | EBV LMP1 NFkB | EWS-Fli inh | LGR2 antag | TWEAK Fn14 block
COc1ccc(C(=O)Nc2cccc(-c3nnc(-c4ccco4)o3)c2)cc1 | 23 | -8 | . | . | 57*
CC(C)NC(=O)N(C)C[C@@H]1Oc2cc(C#CC3CC3)ccc2S(=O)(=O)N([C@H](C)CO)C[C@H]1C | . | . | 0 | -3 | .
Cn1c(SCC(=O)N2c3ccccc3Sc3ccccc32)nc2ccccc21 | 0 | -2 | 9 | 18 | 1
Cc1cccc(NC(=O)Nc2ccc3c(c2)C(=O)N(C)[C@@H]2CC[C@H](CC(=O)NCc4ccccc4Cl)O[C@H]2CO3)c1 | . | . | -5 | -3 | .
Cc1ccccc1NC(=S)N(Cc1cccnc1)Cc1ccco1 | -20 | 2 | 2 | -5 | 60*
COc1ccc(N2CCN(c3nc(NCCc4ccc(OC)c(OC)c4)nc(OC)n3)CC2)cc1 | 57* | 13 | . | . | 38
CCn1ncc(/C=C/C(=O)c2ccccc2)c1C | -10 | -23 | . | -12 | 53*
COc1ccc(NC(=O)CN(c2ccccc2)S(=O)(=O)c2ccccc2)c(OC)c1 | -9 | 0 | 7 | -9 | 7
COc1ccc(NC(=O)Nc2ccc3c(c2)C(=O)N([C@H](C)CO)C[C@H](C)[C@@H](CN(C)C(=O)Nc2cccc4ccccc24)OCCCC[C@@H](C)O3)cc1 | . | . | -6 | 11 | .
O=C(CCc1nc(-c2ccccc2F)no1)Nc1ccc(Oc2ccccc2)cc1 | 44 | 7 | . | 14 | 52*
O=c1c(Cl)c(Cl)cnn1Cc1ccc(F)cc1 | 2 | -9 | 41 | ? | 81*
Cc1ccc(-n2nnc(-c3nccn3C)n2)cc1 | 31 | 16 | 31 | ? | 76*
COc1ccc(NC(=O)Nc2ccc3c(c2)C(=O)N([C@H](C)CO)C[C@@H](C)[C@H](CN(C)S(=O)(=O)c2cn(C)cn2)O3)cc1 | . | . | -1 | -2 | .
CC(=O)Oc1ccc(OC(C)=O)c(SCCCCCCl)c1 | -15 | -72 | 54* | 18 | 76*
Cn1/c(=N/NC(=O)c2ccccc2Br)sc2ccccc21 | -8 | 49* | -75 | -57 | -23
COc1ccc(CS(=O)(=O)/C(Cl)=C(/Cl)C(=O)Nc2ccc(OC)nc2)cc1 | 80* | 91* | . | . | 99*
COc1ccc(C2c3c(ncn(CCCO)c3=N)Oc3ccc4ccccc4c32)cc1 (configuration not stated) | -8 | -3 | 21 | 3 | -31
C[C@H](CO)N1C[C@H](C)[C@H](CN(C)Cc2ccc(Oc3ccccc3)cc2)OCc2cnnn2CCCC1=O | . | . | 14 | 6 | .
Cc1ccc(N(CCC#N)C(=O)CCl)cc1C | 3 | 2 | 72* | -1 | 56*
CC(=O)Nc1ccc(S(=O)(=O)Nc2ccc3[nH]c(=O)[nH]c3c2)cc1 | 19 | -5 | 0 | -9 | 54*
CCOc1ccc(-c2nnc(-c3cccs3)o2)cc1OCC | -98 | -11 | . | . | -23
CC(C)c1nnc(NC(=O)c2nc(S(=O)(=O)Cc3ccccc3)ncc2Cl)s1 | 32 | 11 | 64* | 7 | 94*
O=C(NCC1CC1)[C@@H]1[C@@H](CO)[C@@H]2Cn3c(ccc(-c4ccc(F)cc4)c3=O)[C@H]1N2 | . | . | 12 | 0 | .
Cc1nnc(SCC(=O)Nc2ccc(-c3nc4ccccc4s3)cc2)s1 | 55* | 11 | 5 | . | 77*
COCCCN=C1NN=C(c2cc(C)n(Cc3ccco3)c2C)CS1 | 2 | 8 | 54* | -30 | 10
SMILES | TROY signal inh | EBV LMP1 NFkB | EWS-Fli inh | LGR2 antag | TWEAK Fn14 block
CCn1c2ccccc2c2cc(/C=N/NC(=O)c3cccc(C)c3)ccc21 | 23 | 88* | . | . | 7
COc1cccc(C(=O)Nc2ccccc2)c1 | -35 | -27 | . | . | 9
COCCOC(=O)C1=C(C)NC2=C(C(=O)CC(C)(C)C2)C1c1cc2c(cc1Br)OCO2 (configuration not stated) | 6 | 5 | . | 37 | 60*
Cc1ccc2nccc(C(=O)N3CCCC(N4CCN(c5ccc(F)cc5)CC4)C3)c2c1 (configuration not stated) | 76* | 4 | 8 | 0 | 7
O=C(Nc1ccc(S(=O)(=O)N2CCOCC2)cc1)c1cc(-c2cc(Cl)ccc2O)n[nH]1 | 69* | -5 | 59* | ? | 91*
Cc1cc(/C=C2/NC(=O)N(Cc3ccccc3F)C2=O)c(C)n1C(C)C | 16 | 3 | -22 | 10 | 32
Cc1c(C(=O)Oc2cccc3ccccc23)cnn1-c1ccccc1 | 82* | 5 | . | -13 | 73*
Cc1ccc(-c2nnc(CSc3nc(C(C)C)nc4sc(C)c(C)c34)o2)cc1 | . | 6 | . | . | 83*
COc1ccc(C=C(C(=O)c2ccccc2)C(=O)c2ccccc2)cc1 | -20 | . | -83 | -65 | 52*
Cc1noc(C)c1NC(=O)N(C)C[C@H]1Oc2ccc(NC(=O)Nc3ccc4c(c3)OCO4)cc2C(=O)N([C@@H](C)CO)C[C@H]1C | . | . | -4 | 6 | .
CC1N(C)c2cc(NC(=O)c3ccco3)c(P(=O)(Nc3ccc([N+](=O)[O-])cc3)N3CCOCC3)cc2C1(C)C (configuration not stated) | -4 | -7 | 3 | 16 | 3
O=[N+]([O-])c1cc(Cl)ccc1Sc1cccc2cccnc12 | -4 | 6 | -162 | -9 | 9
O=C(NCC(c1cccs1)N1CCOCC1)c1cc([N+](=O)[O-])cc([N+](=O)[O-])c1 (configuration not stated) | 8 | 3 | -1 | -10 | 16
N#C/C(=C\c1coc2ccc(O)cc2c1=O)C(=O)Nc1nc2ccccc2s1 | 52* | -5 | -19 | 17 | 73*
C[C@@H]1CCCCO[C@@H](CN(C)S(=O)(=O)c2cccs2)[C@H](C)CN([C@H](C)CO)C(=O)c2cc(NC(=O)Nc3cccc4ccccc34)ccc2O1 | . | . | 14 | -6 | .
O=C1/C(=N\S(=O)(=O)c2cccs2)C([n+]2ccccc2)=C([O-])c2ccccc21 | 83* | 27 | -10 | ? | 27
O=C(Nc1ccc2c(c1)OCO2)NC1(C(F)(F)F)Oc2ccccc2O1 | -2 | -8 | . | . | -26
CCC(C)c1ccc(NC(=O)c2ccco2)cc1 (configuration not stated) | 23 | 12 | 58* | 52* | 66*
COc1ccc2c(C)nc(Nc3nc(C)c(C)c(=O)[nH]3)nc2c1 | 12 | -167 | . | . | 53*
CC(=O)CSc1nnc2c3ccccc3nc(C(C)(C)C)n12 | 8 | -1 | 4 | 1 | 19
O=S1(=O)c2ccc(Br)cc2N2CCC[C@H]2CN1Cc1ccccc1 | 16 | -3 | 48 | 9 | 37
CCOC(=O)NNC(=O)CCn1c2c(c3ccccc31)CCCC2 | 47 | 14 | -22 | 6 | 59*
CO[C@H](CN(C)Cc1ccc2c(c1)OCO2)[C@@H](C)CN(C(=O)Nc1ccc(F)cc1)[C@H](C)CO | . | . | -7 | -24 | .
COCCCN1CN(S(=O)(=O)c2ccc(Cl)cc2)c2nc3ccccc3nc21 | 2 | -12 | . | . | 7
O=C1Nc2ccccc2C1=Nc1ccc(F)cc1 | -6 | 13 | . | . | 0
COc1ccc2c3c([nH]c2c1)[C@H](CO)N(C(=O)CN(C)C)CC31CCN(CC2CCOCC2)CC1 | . | . | -12 | 4 | .
CCOC(=O)c1ccc(Nc2cc(C)nc(-c3ccccc3)n2)cc1 | 71* | -12 | 33 | 1 | 12
CCOc1ccc(C(CC(=O)O)NC(=O)c2sc3ccccc3c2Cl)cc1 (configuration not stated) | 0 | 51* | -15 | 8 | -23
O=C(C[C@@H]1C[C@@H]2c3cc(NC(=O)C4CCOCC4)ccc3O[C@@H]2[C@H](CO)O1)NCc1ccccc1F | . | . | 2 | -10 | .
C#CCOCCOCCOCCNc1nc(N2CCN(C(=O)CCCCCCCCCCNC(=O)[C@H](CCCCN)n3cc(C)nn3)CC2)nc(N2CCN(C(=O)CCCCCCCCCCNC(=O)[C@@H]([C@H](C)O)n3cc(C)nn3)CC2)n1 | -25 | -8 | . | . | -1
